Screen size: about 5,500 compounds; about 2,000 (36%) were called active. Another 18% or so got no clear call; they are omitted. Cut-off read from the data, not from the text of the source: active = normalized growth mostly below about 0.91 (no sharp cut-off); inconclusive = no clear call, values can overlap the other calls; inactive = mostly above about 0.92. This is one part of the list.
Assay: chemical genetic growth profiling, strain panel (AID 1159580);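 note: tested at 20 µM; growth read once vehicle control cultures reached saturation at 30 °C; 1 = growth at the plate median or of vehicle wells; lower values mean less growth of the strain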
Conditions: growth OD

Measured: normalized growth

C[C@@H]1[C@H]2[C@H](O[C@@H]3O[C@H](CO)[C@@H](O)[C@H](O)[C@H]3O)OC=C(C(=O)O)[C@H]2C[C@@H]1O
inactive: S. cerevisiae deletion strains, locus YAL013W, strain DEP1, active compounds read low 1.01 | S. cerevisiae deletion strains, locus YBR021W, strain FUR4, active compounds read low 1.05 | S. cerevisiae deletion strains, locus YBR229C, strain ROT2, active compounds read low 0.964 | S. cerevisiae deletion strains, locus YCL029C, strain bik1, active compounds read low 0.963 | S. cerevisiae deletion strains, locus YDL035C, strain GPR1, active compounds read low 1.02 | S. cerevisiae deletion strains, locus YDL074C, strain BRE1, active compounds read low 1.08 | S. cerevisiae deletion strains, locus YDL101C, strain DUN1, active compounds read low 0.98 | S. cerevisiae deletion strains, locus YDL134C, strain PPH21, active compounds read low 0.999 | S. cerevisiae deletion strains, locus YDL185W, strain tfp1, active compounds read low 0.962 | S. cerevisiae deletion strains, locus YDL192W, strain arf1, active compounds read low 1.03 | S. cerevisiae deletion strains, locus YDR101C, strain arx1, active compounds read low 1.01 | S. cerevisiae deletion strains, locus YDR162C, strain NBP2, active compounds read low 0.963 | S. cerevisiae deletion strains, locus YDR318W, strain mcm21, active compounds read low 0.986 | S. cerevisiae deletion strains, locus YDR388W, active compounds read low 0.996 | S. cerevisiae deletion strains, locus YDR502C, strain sam2, active compounds read low 1 | S. cerevisiae deletion strains, locus YEL061C, strain CIN8, active compounds read low 0.999 | S. cerevisiae deletion strains, locus YER110C, active compounds read low 0.974 | S. cerevisiae deletion strains, locus YER155C, strain BEM2, active compounds read low 1.02 | S. cerevisiae deletion strains, locus YER167W, strain BCK2, active compounds read low 1 | S. cerevisiae deletion strains, locus YGL078C, strain dbp3, active compounds read low 0.986 | S. cerevisiae deletion strains, locus YGL086W, strain mad1, active compounds read low 1.01 | S. cerevisiae deletion strains, locus YGL248W, strain PDE1, active compounds read low 0.987 | S. cerevisiae deletion strains, locus YGR078C, strain PAC10, active compounds read low 0.984 | S. cerevisiae deletion strains, locus YGR135W, strain pre9, active compounds read low 0.98 | S. cerevisiae deletion strains, locus YGR252W, strain gcn5, active compounds read low 0.995 | S. cerevisiae deletion strains, locus YHR030C, strain SLT2, active compounds read low 1.01 | S. cerevisiae deletion strains, locus YHR079C, strain IRE1 (second series), active compounds read low 0.985 | S. cerevisiae deletion strains, locus YHR094C, strain hxt1, active compounds read low 0.991 | S. cerevisiae deletion strains, locus YHR129C, strain ARP1, active compounds read low 1 | S. cerevisiae deletion strains, locus YHR200W, strain rpn10, active compounds read low 0.99 | S. cerevisiae deletion strains, locus YIL066C, strain RNR3, active compounds read low 1 | S. cerevisiae deletion strains, locus YIL073C, strain SPO22, active compounds read low 1.01 | S. cerevisiae deletion strains, locus YIL125W, strain kgd1, active compounds read low 0.978 | S. cerevisiae deletion strains, locus YIR030C, strain dcg1, active compounds read low 0.995 | S. cerevisiae deletion strains, locus YJL095W, strain BCK1, active compounds read low 0.996 | S. cerevisiae deletion strains, locus YJL134W, strain LCB3, active compounds read low 0.988 | S. cerevisiae deletion strains, locus YJL168C, strain set2, active compounds read low 1.01 | S. cerevisiae deletion strains, locus YJL187C, strain SWE1 (second series), active compounds read low 0.987 | S. cerevisiae deletion strains, locus YJR043C, strain POL32, active compounds read low 1.01 | S. cerevisiae deletion strains, locus YKL009W, strain mrt4, active compounds read low 1.03 | S. cerevisiae deletion strains, locus YKL068W, active compounds read low 0.977 | S. cerevisiae deletion strains, locus YKL085W, strain MDH1 (second series), active compounds read low 0.987 | S. cerevisiae deletion strains, locus YKL085W, strain MDH1, active compounds read low 0.987 | S. cerevisiae deletion strains, locus YKR001C, strain vps1, active compounds read low 0.983 | S. cerevisiae deletion strains, locus YLR039C, strain RIC1, active compounds read low 1.03 | S. cerevisiae deletion strains, locus YLR058C, strain SHM2, active compounds read low 0.977 | S. cerevisiae deletion strains, locus YLR102C, strain apc9, active compounds read low 0.987 | S. cerevisiae deletion strains, locus YLR262C, strain YPT6, active compounds read low 0.908 | S. cerevisiae deletion strains, locus YLR268W, strain sec22, active compounds read low 1.02 | S. cerevisiae deletion strains, locus YLR330W, strain CHS5, active compounds read low 1.01 | S. cerevisiae deletion strains, locus YLR342W, strain FKS1 (second series), active compounds read low 1.11 | S. cerevisiae deletion strains, locus YLR371W, strain rom2, active compounds read low 0.978 | S. cerevisiae deletion strains, locus YLR418C, strain cdc73, active compounds read low 0.984 | S. cerevisiae deletion strains, locus YML016C, strain PPZ1, active compounds read low 0.998 | S. cerevisiae deletion strains, locus YML032C, strain rad52, active compounds read low 0.995 | S. cerevisiae deletion strains, locus YML124C, strain tub3, active compounds read low 0.992 | S. cerevisiae deletion strains, locus YMR078C, strain ctf18, active compounds read low 0.976 | S. cerevisiae deletion strains, locus YMR223W, strain ubp8, active compounds read low 1.02 | S. cerevisiae deletion strains, locus YMR307W, strain GAS1, active compounds read low 1.16 | S. cerevisiae deletion strains, locus YNL067W, strain RPL9B, active compounds read low 0.992 | S. cerevisiae deletion strains, locus YNL128W, strain TEP1, active compounds read low 1 | S. cerevisiae deletion strains, locus YNL233W, strain BNI4, active compounds read low 1.01 | S. cerevisiae deletion strains, locus YNL250W, strain rad50, active compounds read low 0.992 | S. cerevisiae deletion strains, locus YNL271C, strain bni1, active compounds read low 0.994 | S. cerevisiae deletion strains, locus YNL298W, strain CLA4, active compounds read low 0.991 | S. cerevisiae deletion strains, locus YNL307C, strain MCK1, active compounds read low 0.986 | S. cerevisiae deletion strains, locus YNR052C, strain pop2, active compounds read low 0.96 | S. cerevisiae deletion strains, locus YOL012C, strain htz1 0.853 | S. cerevisiae deletion strains, locus YOL147C, strain pex11, active compounds read low 0.991 | S. cerevisiae deletion strains, locus YOR061W, strain CKA2, active compounds read low 0.962 | S. cerevisiae deletion strains, locus YOR069W, strain VPS5, active compounds read low 0.999 | S. cerevisiae deletion strains, locus YOR136W, strain idh2, active compounds read low 0.989 | S. cerevisiae deletion strains, locus YOR144C, strain elg1, active compounds read low 0.981 | S. cerevisiae deletion strains, locus YOR184W, strain ser1, active compounds read low 1.02 | S. cerevisiae deletion strains, locus YOR316C, strain cot1, active compounds read low 0.981 | S. cerevisiae deletion strains, locus YPR119W, strain clb2, active compounds read low 0.999 | S. cerevisiae deletion strains, locus YPR141C, strain kar3, active compounds read low 0.97 | S. cerevisiae deletion strains, locus YPR163C, strain tif3, active compounds read low 0.989 | S. cerevisiae deletion strains, locus YPR167C, strain met16, active compounds read low 0.973 | S. cerevisiae deletion strains, strain wtn01, active compounds read low 1.01 | S. cerevisiae strains, strain wild type, active compounds read low 1

From PubChem BioAssay AID1159580 (chemical genetic matrix, 2015)
